# The campaign covered roughly 330,000 compounds. About 1,700 (0.52%) were called active.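 The calls were made as follows: active = GFP response versus DMSO above a set limit, roughly screen mean plus 3 SD (cut at about 180% in these data); inconclusive = fewer than 70 cells counted for a yeast strain; inactive = the rest.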 What follows is part of a selection rich in actives, with near analogues and random picks from the rest.
# Assay: TOR pathway GLN3 branch reporter MEP2-GFP changes – S. cerevisiae, multiplex flow cytometry, MLPCN library, primary screen (AID 2016);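 also: median GFP fluorescence of the barcode-gated MEP2-GFP cells per well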
# Conditions: S. cerevisiae MEP2-GFP strain, 3 h, at 10 µM, hits give high values, 100% = DMSO control level
row,SMILES,GFP response vs DMSO
1,O=C1/C(=C\Nc2ccccc2)CCN1c1ncccn1,127% (inactive)
2,Cc1ccc(C2Nc3cccc4cccc(c34)N2)cc1,110% (inactive)
3,O=c1c2c(nc3nc[nH]n13)CCC2,532% [may fluoresce violet] (active)
4,O=C(NCc1ccccc1Cl)C1CCN(S(=O)(=O)N2CCOCC2)CC1,93.8% (inactive)
5,Cc1c(C(=O)OCC(=O)N2CCCC2=O)oc2ccccc12,108% (inactive)
6,O=C(CN1CCN(C/C=C/c2ccccc2)CC1)Nc1ccc(F)cc1F,100% (inactive)
7,CCSC1=NCCN1C(=O)c1ccc(S(=O)(=O)N(CC)CC)cc1,106% (inactive)
8,O=C(NCCCn1ccnc1)C1CCCN(S(=O)(=O)c2cc(Cl)ccc2Cl)C1 (centres undefined),106% (inactive)
9,CCCCCn1c(=O)[nH]c2cc(C(=O)NCCCN3CCCCC3C)ccc2c1=O (centres undefined),127% (inactive)
10,CN(CCO)Cc1csc2ccc(Br)cc12,112% (inactive)
11,CCN(C[C@H]1N[C@@](Cc2ccccc2)(C(=O)OC)[C@H]2C(=O)N(Cc3ccccc3)C(=O)[C@@H]12)C(=O)c1ccc(C)cc1,84.7% (inactive)
12,Nc1nnc(SCC(=O)OCc2ccc(Cl)c(Cl)c2)s1,95.3% (inactive)
13,CCC(=O)Nc1ccc(C(=O)N2CCN(C(=O)c3ccco3)CC2)cc1,104% (inactive)
14,COC(=O)CCSc1cc([N+](=O)[O-])cc2c1c(C1OCCS1)nn2-c1ccccc1 (centres undefined),107% (inactive)
15,Cc1cccc[n+]1CC(=O)c1ccccc1,113% (inactive)
16,O=C(NCc1ccco1)/C(=C/c1ccco1)NC(=O)c1ccccc1,206% [may fluoresce violet] (active)
17,CCOc1ccc(C(C(=O)NCCOC)N(CCOC)C(=O)CCC(=O)Nc2ccccn2)cc1 (centres undefined),296% [may fluoresce violet] (active)
18,CCCCCCNCCn1cnc2c(N)ncnc21,97.1% (inactive)
19,Cc1ccc(C(=O)N2CC(=O)Nc3ccccc32)o1,101% (inactive)
20,Cc1cccc(-c2nc(CS(=O)CC(=O)NC(C)CCc3ccccc3)c(C)o2)c1 (centres undefined),98.7% (inactive)
21,Cc1ccc(SCc2cc(=O)[nH]c(N3CCCCC3)n2)cc1,96.5% (inactive)
22,COc1ccc(CNC(=O)COC(=O)C(CCSC)N2C(=O)c3ccccc3C2=O)cc1 (centres undefined),106% (inactive)

row,SMILES,GFP response vs DMSO
1,CCCCC1N2CC3([N+](=O)[O-])CN1CC([N+](=O)[O-])(C2)C3(C)C (centres undefined),96.3% (inactive)
2,C=CCC1=C/C(=C\c2c(N)n3nc(CC(=O)N4CCOCC4)sc3nc2=O)C=C(OC)C1=O,102% (inactive)
3,CCC(C)(C)c1ccc(OCC(=O)N(C)C)c(C(C)(C)CC)c1,108% (inactive)
4,O=C(CNC(=O)c1ccccc1)Oc1ccc([N+](=O)[O-])cc1,109% (inactive)
5,COc1ccc(CCNC(=O)CS(=O)(=O)Cc2nc(-c3ccc(C)cc3)oc2C)cc1OC,186% (active)
6,CC(=O)NC(CC(=O)Nc1ccc(S(=O)(=O)N2CCOCC2)cc1)c1ccccc1 (centres undefined),95.3% (inactive)
7,Fc1ccc(/C=N/Nc2nc(-c3cccnc3)nc3ccccc23)cc1,195% (active)
8,COc1ccc(C)cc1NC(=O)CN(C)S(=O)(=O)c1ccc2c(c1)n(C)c(=O)c(=O)n2C,110% (inactive)
9,CCc1ccccc1NC(=O)CSc1nnc([C@@H](NC(=O)OC(C)(C)C)C(C)C)o1,88.8% (inactive)
10,CC(C)(C)c1ccc(C(CC(=O)O)NS(=O)(=O)Cc2ccccc2)cc1 (centres undefined),98.8% (inactive)
11,CCOc1ccc(Br)cc1CSC(=N)N,103% (inactive)
12,Cc1cc(C)cc(N(CC(=O)NC2CCCC2)C(=O)CCC(=O)Nc2cc(C)on2)c1,327% [may fluoresce violet] (active)
13,Cc1c(-c2ccccc2)cn2c1-c1ccc(C)n1CC2,106% (inactive)
14,CCOc1cc(N2CCOCC2)c(OCC)cc1NC(=O)COc1cccc2cccnc12,295% [may fluoresce violet] (active)
15,Cc1cccc(NC(=O)c2ccc3nsnc3c2)c1C,100% (inactive)
16,COc1ccc(CN2CCCC(N3CCc4ccccc4C3)C2)c(O)c1 (centres undefined),104% (inactive)
17,Cc1nnc(N(Cc2ccco2)C(=O)c2ccno2)s1,99% (inactive)
18,COc1ccc(-c2nnn(Cc3nc(N)nc(N4CCCCC4)n3)n2)cc1,107% (inactive)
19,CC(=O)Nc1ccc(NC(=O)CS(=O)(=O)c2cn(CC(=O)N3CCCCC3)c3ccccc23)cc1,95.1% (inactive)
20,O=C(O)c1cc(S(=O)(=O)NC2CCCc3ccccc32)ccc1O (centres undefined),232% [may fluoresce violet] (active)
21,O=C(CCN1C(=O)[C@@H]2Cc3ccccc3CN2C1=O)NCCc1ccccc1,106% (inactive)
22,COc1ccc(OC)c(NC(=O)CSc2nc(-c3ccccc3)cc(=O)[nH]2)c1,107% (inactive)
